The record followed here is paper PMC7862700, “An all-to-all approach to the identification of sequence-specific readers for epigenetic DNA modifications on cytosine”.

Holding throughout (assay): DAPPL (digital affinity profiling via proximity ligation, sequencing); 10 mM Tris-HCl pH 7.5, 50 mM NaCl, 1 mM DTT, 4% glycerol, room temperature, 30 min; GST-TFs on glutathione beads, 16-mer random dsDNA library, 0.1% formaldehyde crosslink after washing; high values mean tight binding
What all share (conditions): protein: recombinant; tags: N-terminal GST; dsDNA, one strand shown

The target of one assay is T1, ERF (Homo sapiens, UniProt P50548 1-548).
T1 sequence: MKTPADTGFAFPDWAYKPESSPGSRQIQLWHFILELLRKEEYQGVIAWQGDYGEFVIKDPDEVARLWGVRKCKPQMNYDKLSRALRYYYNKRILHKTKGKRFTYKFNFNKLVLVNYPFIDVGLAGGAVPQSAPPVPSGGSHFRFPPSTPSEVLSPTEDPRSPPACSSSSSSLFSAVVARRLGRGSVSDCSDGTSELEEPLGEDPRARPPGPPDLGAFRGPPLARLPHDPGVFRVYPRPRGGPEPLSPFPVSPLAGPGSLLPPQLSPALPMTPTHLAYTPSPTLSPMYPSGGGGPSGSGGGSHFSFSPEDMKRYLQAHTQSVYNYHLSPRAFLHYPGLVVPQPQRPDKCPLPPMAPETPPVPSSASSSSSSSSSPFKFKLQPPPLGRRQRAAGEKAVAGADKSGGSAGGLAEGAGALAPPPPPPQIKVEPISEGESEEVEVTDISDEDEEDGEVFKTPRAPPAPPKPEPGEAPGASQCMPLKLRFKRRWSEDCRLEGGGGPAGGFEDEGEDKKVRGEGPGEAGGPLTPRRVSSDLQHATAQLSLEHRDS
An outline of the steps:
(§1)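 Binding signal is given per hexamer as its read frequency for a factor divided by its frequency in the tag-only sample. GST-fused human transcription factors were expressed in yeast, captured on glutathione beads, barcoded with DNA and pooled with that sample, then incubated with 200 nmole of a 16-mer random double-stranded DNA library in Tris/NaCl/DTT/glycerol buffer for 30 min at room temperature. The pools were then washed, crosslinked, proximity-ligated, amplified by PCR and sequenced on an Illumina NextSeq500.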

In another assay the target is T2, ETV3L (Homo sapiens, UniProt Q6ZN32 1-361).
T2 sequence: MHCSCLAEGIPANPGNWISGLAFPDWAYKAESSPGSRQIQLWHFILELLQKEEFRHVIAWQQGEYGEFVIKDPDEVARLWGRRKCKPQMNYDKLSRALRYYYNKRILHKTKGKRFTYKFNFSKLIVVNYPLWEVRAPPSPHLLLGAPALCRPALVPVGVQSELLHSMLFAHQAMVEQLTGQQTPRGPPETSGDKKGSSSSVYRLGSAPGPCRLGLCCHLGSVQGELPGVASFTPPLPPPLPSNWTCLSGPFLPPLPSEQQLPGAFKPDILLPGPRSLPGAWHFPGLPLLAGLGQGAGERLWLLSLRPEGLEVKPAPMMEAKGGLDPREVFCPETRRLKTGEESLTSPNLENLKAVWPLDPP
An outline of the steps:
as §1

In a further assay the target is T3, ETS2 (Homo sapiens, UniProt P15036 1-469).
T3 sequence: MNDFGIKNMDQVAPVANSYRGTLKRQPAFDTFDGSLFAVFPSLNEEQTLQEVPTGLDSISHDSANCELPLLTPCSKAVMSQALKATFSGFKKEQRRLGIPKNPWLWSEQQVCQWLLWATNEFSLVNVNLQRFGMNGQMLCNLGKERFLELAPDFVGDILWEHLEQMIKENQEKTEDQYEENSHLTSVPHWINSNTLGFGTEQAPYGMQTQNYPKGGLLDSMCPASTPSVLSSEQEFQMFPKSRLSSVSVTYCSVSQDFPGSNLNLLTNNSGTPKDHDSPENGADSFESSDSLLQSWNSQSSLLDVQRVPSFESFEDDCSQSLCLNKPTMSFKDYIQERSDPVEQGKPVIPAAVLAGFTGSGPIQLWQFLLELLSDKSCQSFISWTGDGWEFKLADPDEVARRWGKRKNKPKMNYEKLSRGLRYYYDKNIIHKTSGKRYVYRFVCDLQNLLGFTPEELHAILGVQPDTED
An outline of the steps: as §1

A further assay concerns the target T4, SPDEF (Homo sapiens, UniProt O95238 1-335).
T4 sequence: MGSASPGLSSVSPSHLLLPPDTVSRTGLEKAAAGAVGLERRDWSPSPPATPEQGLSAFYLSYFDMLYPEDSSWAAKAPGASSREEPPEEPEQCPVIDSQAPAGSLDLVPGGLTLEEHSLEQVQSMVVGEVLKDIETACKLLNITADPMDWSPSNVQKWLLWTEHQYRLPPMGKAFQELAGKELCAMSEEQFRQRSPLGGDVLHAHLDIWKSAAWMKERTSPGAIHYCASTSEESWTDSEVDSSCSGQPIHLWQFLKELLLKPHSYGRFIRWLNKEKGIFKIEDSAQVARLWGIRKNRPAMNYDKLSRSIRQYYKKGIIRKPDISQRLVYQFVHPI
The essentials: as §1

The target of a further assay is T5, ETV7 (Homo sapiens, UniProt Q9Y603 1-341).
T5 sequence: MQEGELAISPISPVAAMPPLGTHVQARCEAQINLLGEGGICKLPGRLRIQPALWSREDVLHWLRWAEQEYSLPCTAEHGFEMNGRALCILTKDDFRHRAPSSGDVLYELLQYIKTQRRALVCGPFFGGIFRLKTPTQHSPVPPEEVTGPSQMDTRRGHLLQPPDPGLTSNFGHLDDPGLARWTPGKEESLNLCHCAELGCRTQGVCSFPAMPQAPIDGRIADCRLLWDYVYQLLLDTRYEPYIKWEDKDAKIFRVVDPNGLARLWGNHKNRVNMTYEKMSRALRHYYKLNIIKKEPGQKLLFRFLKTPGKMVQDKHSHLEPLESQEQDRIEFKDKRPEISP
An outline of the steps: as §1

The target of another assay is T6, ELF5 (Homo sapiens, UniProt Q9UKW6-2 1-255).
T6 sequence: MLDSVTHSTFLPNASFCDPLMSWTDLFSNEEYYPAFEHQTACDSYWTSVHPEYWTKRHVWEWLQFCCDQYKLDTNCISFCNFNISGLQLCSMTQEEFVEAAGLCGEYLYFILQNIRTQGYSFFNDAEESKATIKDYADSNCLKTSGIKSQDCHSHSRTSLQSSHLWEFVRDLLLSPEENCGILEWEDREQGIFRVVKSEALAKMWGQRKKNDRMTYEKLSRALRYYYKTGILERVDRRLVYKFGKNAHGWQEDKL
An outline of the steps: as §1

In a further assay the target is T7, ETV3 (Homo sapiens, UniProt P41162-2 1-143).
T7 sequence: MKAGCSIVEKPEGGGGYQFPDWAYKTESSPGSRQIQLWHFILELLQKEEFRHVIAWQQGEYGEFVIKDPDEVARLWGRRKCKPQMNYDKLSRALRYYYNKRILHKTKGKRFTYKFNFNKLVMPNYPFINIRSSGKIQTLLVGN
The essentials:
as §1

The target of a further assay is ETV6 (Homo sapiens, UniProt P41212 1-452). An outline of the steps:
as §1

ETV6, sequence (P41212 whole entry): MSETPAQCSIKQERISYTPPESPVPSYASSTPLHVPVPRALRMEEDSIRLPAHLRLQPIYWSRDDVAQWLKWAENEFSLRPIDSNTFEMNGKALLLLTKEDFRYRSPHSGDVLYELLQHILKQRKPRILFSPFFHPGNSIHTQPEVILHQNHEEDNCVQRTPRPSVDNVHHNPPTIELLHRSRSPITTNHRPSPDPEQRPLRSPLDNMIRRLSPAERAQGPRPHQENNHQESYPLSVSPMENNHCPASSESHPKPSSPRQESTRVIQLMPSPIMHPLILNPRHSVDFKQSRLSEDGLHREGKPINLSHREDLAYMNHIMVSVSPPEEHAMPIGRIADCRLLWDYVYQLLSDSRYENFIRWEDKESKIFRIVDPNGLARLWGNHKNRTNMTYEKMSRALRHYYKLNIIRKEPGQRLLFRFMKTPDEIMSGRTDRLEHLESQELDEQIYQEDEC

As to CTACTG, the binding signal with ERF was 1.4 fold enrichment (6-mer frequency, TF over GST control); with ETV3L it was 1.37 fold enrichment (6-mer frequency, TF over GST control); with ETS2, 1.34 fold enrichment (6-mer frequency, TF over GST control); with SPDEF it was 1.21 fold enrichment (6-mer frequency, TF over GST control); in the assay with ETV7, 1.26 fold enrichment (6-mer frequency, TF over GST control); with ELF5 it was 1.32 fold enrichment (6-mer frequency, TF over GST control). Also, the binding signal with ETV3 is 1.16 fold enrichment (6-mer frequency, TF over GST control); in the assay with ETV6, 1.24 fold enrichment (6-mer frequency, TF over GST control).

On to TTCTAG, for which the binding signal with ERF was 1.33 fold enrichment (6-mer frequency, TF over GST control); with ETV3L it was 1.3 fold enrichment (6-mer frequency, TF over GST control); in the assay with ETS2 it was 1.34 fold enrichment (6-mer frequency, TF over GST control); in the assay with SPDEF, 1.17 fold enrichment (6-mer frequency, TF over GST control); with ETV7, 1.45 fold enrichment (6-mer frequency, TF over GST control); with ELF5, 1.2 fold enrichment (6-mer frequency, TF over GST control). The binding signal in the assay with ETV3 is 1.19 fold enrichment (6-mer frequency, TF over GST control); in the assay with ETV6 it was 1.16 fold enrichment (6-mer frequency, TF over GST control).

With TTATGC, the binding signal in the assay with ERF was 1.16 fold enrichment (6-mer frequency, TF over GST control); with ETV3L, 1.33 fold enrichment (6-mer frequency, TF over GST control); in the assay with ETS2, 1.28 fold enrichment (6-mer frequency, TF over GST control); with SPDEF, 1.37 fold enrichment (6-mer frequency, TF over GST control); in the assay with ETV7 it was 1.44 fold enrichment (6-mer frequency, TF over GST control); with ELF5 it was 1.29 fold enrichment (6-mer frequency, TF over GST control). The binding signal in the assay with ETV3 was 1.34 fold enrichment (6-mer frequency, TF over GST control); with ETV6 it was 1.31 fold enrichment (6-mer frequency, TF over GST control).

For the sequence CCAAAA, the binding signal with ERF was 1.16 fold enrichment (6-mer frequency, TF over GST control); with ETV3L, 1.1 fold enrichment (6-mer frequency, TF over GST control); with ETS2 it was 1.11 fold enrichment (6-mer frequency, TF over GST control); in the assay with SPDEF, 1.11 fold enrichment (6-mer frequency, TF over GST control); with ETV7, 1.11 fold enrichment (6-mer frequency, TF over GST control); with ELF5 it was 1.11 fold enrichment (6-mer frequency, TF over GST control). The binding signal is 1.15 fold enrichment (6-mer frequency, TF over GST control) with ETV3 and 1.2 fold enrichment (6-mer frequency, TF over GST control) in the assay with ETV6.

For the sequence CCGATT, the binding signal with ERF is 1.28 fold enrichment (6-mer frequency, TF over GST control); with ETV3L, 1.43 fold enrichment (6-mer frequency, TF over GST control); in the assay with ETS2 it was 1.39 fold enrichment (6-mer frequency, TF over GST control); with SPDEF, 1.32 fold enrichment (6-mer frequency, TF over GST control); with ETV7, 1.31 fold enrichment (6-mer frequency, TF over GST control); with ELF5, 1.39 fold enrichment (6-mer frequency, TF over GST control). The binding signal with ETV3 was 1.38 fold enrichment (6-mer frequency, TF over GST control); in the assay with ETV6, 1.52 fold enrichment (6-mer frequency, TF over GST control).

Consider TTGTAA, for which the binding signal with ERF was 1.36 fold enrichment (6-mer frequency, TF over GST control); with ETV3L, 1.32 fold enrichment (6-mer frequency, TF over GST control); in the assay with ETS2, 1.23 fold enrichment (6-mer frequency, TF over GST control); in the assay with SPDEF, 1.26 fold enrichment (6-mer frequency, TF over GST control); with ETV7, 1.27 fold enrichment (6-mer frequency, TF over GST control); with ELF5, 1.26 fold enrichment (6-mer frequency, TF over GST control). Besides, the binding signal is 1.3 fold enrichment (6-mer frequency, TF over GST control) with ETV3 and 1.28 fold enrichment (6-mer frequency, TF over GST control) with ETV6.

As to TTCTGC, the binding signal is 1.55 fold enrichment (6-mer frequency, TF over GST control) with ERF; 1.4 fold enrichment (6-mer frequency, TF over GST control) with ETV3L; 1.33 fold enrichment (6-mer frequency, TF over GST control) with ETS2; 1.38 fold enrichment (6-mer frequency, TF over GST control) with SPDEF; 1.43 fold enrichment (6-mer frequency, TF over GST control) with ETV7; 1.38 fold enrichment (6-mer frequency, TF over GST control) with ELF5. Moreover, the binding signal with ETV3 was 1.33 fold enrichment (6-mer frequency, TF over GST control); with ETV6 it was 1.47 fold enrichment (6-mer frequency, TF over GST control).

Consider CATATA, for which the binding signal is 1.04 fold enrichment (6-mer frequency, TF over GST control) in the assay with ERF; 1.09 fold enrichment (6-mer frequency, TF over GST control) with ETV3L; 1.08 fold enrichment (6-mer frequency, TF over GST control) with ETS2; 1.02 fold enrichment (6-mer frequency, TF over GST control) in the assay with SPDEF; 1.1 fold enrichment (6-mer frequency, TF over GST control) with ETV7; 1.01 fold enrichment (6-mer frequency, TF over GST control) with ELF5. In addition, the binding signal is 1.09 fold enrichment (6-mer frequency, TF over GST control) with ETV3 and 1.12 fold enrichment (6-mer frequency, TF over GST control) with ETV6.

With CCTAGC, the binding signal in the assay with ERF was 1.26 fold enrichment (6-mer frequency, TF over GST control); with ETV3L, 1.09 fold enrichment (6-mer frequency, TF over GST control); in the assay with ETS2, 1.11 fold enrichment (6-mer frequency, TF over GST control); with SPDEF, 1.21 fold enrichment (6-mer frequency, TF over GST control); in the assay with ETV7 it was 1.18 fold enrichment (6-mer frequency, TF over GST control); with ELF5, 1.06 fold enrichment (6-mer frequency, TF over GST control). The binding signal with ETV3 is 1.16 fold enrichment (6-mer frequency, TF over GST control); with ETV6 it was 1.15 fold enrichment (6-mer frequency, TF over GST control).
